# Assay outcomes (PubChem BioAssay)
# Hits are enriched below; roughly 14% of the tested compounds scored in any of these assays.
# Pf growth 48h: Primary qHTS for delayed death inhibitors of the malarial parasite plastid, 48 hour incubation; Potency, µM (titrated, usually from 28.7 µM), for the others: at the highest dose activity change, negative = inhibition, hits mostly inhibitors; AID 504832, 2011; P. falciparum luciferase growth in erythrocytes, 48 h; actives 5.9% (n = 310,000); further: potency means the concentration at half of the fitted maximal effect
#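 Compounds are pin-transferred into medium, infected erythrocytes (2% hematocrit, 0.1% parasitemia final) are added, and plates sit one parasite generation at 37 C in 5% CO2. Detection reagent is then added and luminescence measured.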
# HCMV antiviral: qHTS Assay for inhibitors of the human cytomegalovirus (HCMV); HFF cells, HCMV-luciferase reporter, 72 h; active compounds read low; actives 4.5% (n = 410,000); activity change, negative = inhibition, % at 57.5 µM; in the data active means activity change below about -60%; inconclusive means no clear call, values can overlap the other calls; inactive means above about -39%
#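 Screen run at 2 compound doses on HFFs infected with reporter HCMV, MOI 1 PFU/cell. Luciferase activity from cell lysates at 72 h post infection gave inhibition relative to buffer-only and Salinomycin wells.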
# Marburg entry inh: qHTS for inhibitors of binding or entry into cells for Marburg Virus. Marburg virus pseudotyped entry inhibition, cell reporter. Potency, µM (highest dose often 37.8 µM), without a hit: at the top dose activity change, negative = inhibition, actives largely listed as inhibitors. actives 1.8% (n = 300,000). AID 540276, 2011; calls by dose curve; tested in HEK293 cells; further: potency means the concentration at half of the fitted maximal effect
# LASV entry inh: qHTS for Inhibitors of binding or entry into cells for Lassa Virus | Lassa virus pseudotype entry inhibition, cell reporter | AID 540256, 2011 | Potency, µM (top dose mostly 37.9 µM), for the others: at the top dose activity change, negative = inhibition, hits mostly inhibitors | actives 1.2% (n = 300,000); calls by dose curve; tested in HEK293 cells; further: potency means the concentration at half of the fitted maximal effect; nearly all actives have a fitted effect of over 50% in size
# HCV inh: qHTS Assay for Inhibitors of Hepatitis C Virus (HCV). Huh7.5.1 HCVcc-Cre infection, luciferase reporter, 44 h. Potency, µM (top dose mostly 41.8 µM), inactives show top-dose activity change, negative = inhibition, actives largely listed as inhibitors. actives 3.4% (n = 340,000). AID 651820, 2012; further: potency means the concentration at half of the fitted maximal effect
#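 A cell-based infection assay in which seeded cells (1,000 per well) receive test compound after 4 h, are inoculated with HCVcc-Cre at approximately 0.5 moi, and are incubated 44 h before luminescence detection.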
# Pf growth 96h: Primary qHTS for delayed death inhibitors of the malarial parasite plastid, 96 hour incubation; P. falciparum luciferase reporter growth, 96 h; actives 6.9% (n = 320,000); AID 504834, 2011; Potency, µM (doses to about 28.7 µM), for the others: top-dose activity change, negative = inhibition, hits mostly inhibitors; further: potency means the concentration at half of the fitted maximal effect
#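 Two-generation exposure (96 h) targets delayed-death phenotype. Reporter parasites carrying integrated firefly luciferase, in red cells at 2% hematocrit and 0.05% parasitemia final, kept at 37 C, 5% CO2; luminescence loss indicates inhibition.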
# An asterisk follows results filed as active; ? = inconclusive; · = no result given; [ ] = dose if it differs, or a comment. Unless noted, the call rests on the fitted dose curve; in most records, active means well fitted inhibition curve with a large enough effect; inconclusive means small, poorly fitted or top-dose-only effect, or another doubt; inactive means no such curve, though single readings can be large or run the other way. On the % scale 0 is the no-effect control and ±100 the full control effect.
SMILES,Pf growth 48h,HCMV antiviral,Marburg entry inh,LASV entry inh,HCV inh,Pf growth 96h
Cc1ccc(C)c(CSc2cn(CCNC(=O)c3ccccc3F)c3ccccc23)c1,·,-26.7,?,?,·,·
O[C@H](c1ccc(F)cc1)[C@H](c1ccccc1)N1CCOCC1,·,·,9.5%,·,·,·
Cc1nc(SCC(=O)OCc2ccccc2)c2c(=O)n(C)c(=O)n(C)c2n1,7.38µM*,-0.2,·,·,5.0%,?
Nc1cccc(C#Cc2ccc3c(c2)C(=O)/C(=C/c2ccsc2)O3)c1,·,4.4,·,·,2.51µM*,·
COc1ccc(CS(=O)c2nc(C)cc(C)c2S(C)(=O)=O)cc1 (stereo not drawn),11.7µM*,-10.1,3.7%[46.1 µM],-4.3%[46.1 µM],-2.2%,29.8%
Fc1ccccc1/C=N/Nc1nc(N2CCCCC2)nc(N2CCCCC2)n1,?,10.2,·,·,?,24.3%
COc1ccc(OC)c2nc3c(C(=O)NCCN(C)C)cccc3nc12,·,-96.2*,?,?,?,·
Cc1cc(C)c2c(=O)n3c(nc2c1)C(Cc1ccccc1)NC(=O)c1cc2ccccc2cc1-3 (stereo not drawn),·,-71.9*,·,·,·,·
COc1cccc(CNC(=O)C2CCN(Cc3cc4ccccc4n3Cc3ccccc3)CC2)c1OC,·,-5.5,·,?,·,·
CCOc1ccccc1N(CC)C(=O)c1noc2c1COc1ccc(C)cc1-2,·,-3.8,·,-1.1%[46.1 µM],·,·
COC(=O)CC1(C(=O)OC)Oc2ccc(Br)cc2C(=O)N1c1ccc(Br)cc1Cl (stereo not drawn),?,-21.8,?,?,?,11.7µM*
Cc1nc2ccccc2n1Cc1ccc(Cl)cc1,?,-89.2*,·,·,?,?
CC1=NN(C(C#N)c2ccc(F)cc2)C(C)(C)C1 (stereo not drawn),22.6%,-29.9,12.4%,12.2%,3.2%,22.0%
Cc1ccc(-c2nc3c(c(SCC(=O)Nc4ccccc4Cl)n2)Cc2c(CO)cnc(C)c2O3)cc1,·,-4.7,·,6.0%[46.1 µM],·,·
CCOC(=O)c1ccc(NC(=O)CC(=O)Nc2ccc3nc4n(c(=O)c3c2)CCCCC4)cc1,·,?,1.5%[46.1 µM],-0.5%[46.1 µM],·,·
CCOc1ccccc1NC(=O)C(Sc1nnnn1C)c1ccccc1 (stereo not drawn),0.0%,2.0,·,·,2.3%,-2.8%
O=C1NCCOC(=O)[C@@H](Cc2ccc(F)cc2)CC/C=C/C[C@@H]1CC(=O)N(CCO)Cc1ccccc1,·,-63.2*,·,·,1.6%,·
Cc1ccccc1N1C(=O)NC(=O)/C(=C/c2ccc(N3CCOCC3)o2)C1=O,1.9%,25.8,?,0.5%,0.6%,-6.2%
CCSc1ncc(Cl)c(C(=O)Nc2sc3c(c2C(=O)NCc2cccnc2)CCCC3)n1,?,-15.5,-1.8%,-22.8%,10µM*,?
O=C(OCc1ccc(Cl)c(Cl)c1)c1ccc[nH]1,86.7%,-5.8,-24.6%,1.0%,4.7%,102.1%
CC/C(=C\C1CCCCC1)C(NP(=O)(c1ccccc1)c1ccccc1)c1ccccc1 (stereo not drawn),9.28µM*,8.2,-38.4%,?,-6.2%[8.37 µM],6.57µM*
CN(C)CCNC(=O)c1cccc2ccc(-c3ccc(-c4ccccc4)cc3)nc12,·,8.4,?,?,?,·
COc1cc2c(C(=O)NCc3ccccn3)cn(CC(C)C)c(=O)c2cc1OC,-8.6%,94.9,-10.7%,4.4%,-8.0%,13.1µM*
COc1cc(CNCCSc2nnnn2C)cc(Br)c1OCc1ccccc1,?,-20.6,·,·,?,1.6%[5.75 µM]
CN(c1ccccc1)S(=O)(=O)c1ccc2c(c1)oc(=O)n2C,12.3%,3.2,-10.0%[46.1 µM],0.0%[46.1 µM],4.0%,8.4%
SMILES,Pf growth 48h,HCMV antiviral,Marburg entry inh,LASV entry inh,HCV inh,Pf growth 96h
Cc1ccc(C)c(Nc2nc3nonc3nc2Nc2cccc(C)c2C)c1,·,-101.0*,?,?,·,·
O=C(CCCN1C(=O)c2ccccc2C1=O)NCCN1C(=O)S/C(=C\c2cccs2)C1=O,22.0%,?,7.4%,4.7%,?,?
COC(=O)C1=C(N)N(c2ccc(F)cc2)C2=C(C(=O)CCC2)C1c1ccc2c(c1)OCO2 (stereo not drawn),10.4µM*,-29.6,7.4%,?,11.4%,65.3%
CCN(CC(=O)Nc1ccc(OC)cc1)C(=O)c1cc(S(=O)(=O)N(C)C)ccc1N1CCCC1,?,-35.1,5.4%[46.1 µM],-1.1%,11.2µM*,-9.4%
CCc1ccc(NC(=O)CSc2nc(=O)n(CCCN(C)C)c3c2CCC3)cc1,?,-28.3,?,-17.6%[46.1 µM],?,-18.2%
Cc1[nH]n(-c2ccccc2)c(=O)c1C(=O)c1ccccc1,0.8%,57.6,-28.7%[46.1 µM],?,1.6%,25.5%
Cc1ccc(-c2nnn(CC(=O)N(CC(=O)NCc3ccccc3)c3cccc(C)c3C)n2)o1,14.7µM*,16.3,?,1.0%,?,?
COc1ccc(Oc2nc3ccccc3n3cccc23)cc1,3.3%,-26.1,-21.6%,-7.2%,11.2µM*,31.4%
COC(=O)c1ccc2nc(C)cc(Nc3ccc(N(C)C)cc3)c2c1,1.65µM*,1.0,?,?,-4.2%,?
O=C(Cn1ncc2c(=O)oc3ccccc3c21)NCc1ccccc1Cl,·,7.1,2.5%[46.1 µM],-18.5%[46.1 µM],·,·
Fc1ccc([C@@H]2CCNC[C@H]2COc2ccc3c(c2)OCO3)cc1,·,?,16.4µM*,?,?,·
CN(C)CCNC(=O)c1cccc2nc3cccc(F)c3nc12,·,-98.8*,?,-9.3%,?,·
Cc1cccc(CN2CCN(Cc3ccc(Cl)cc3)CC2)c1,·,4.2,?,?,6.31µM*,?
O=C(Nc1ccc(F)cc1)N1CCN(CCc2ccccc2)CC1,?,2.7,-18.1%[46.1 µM],4.6%[46.1 µM],-6.1%,27.8%
O=C(C(=O)N1CCC(Cc2ccccc2)CC1)c1ccccc1Br,·,-63.4*,·,·,·,·
COc1ccc(OC)c(Nc2nc(NCCCN(C)C)nc(N)c2[N+](=O)[O-])c1,13.1µM*,-15.0,-10.2%[46.1 µM],?,-16.9%,11.7µM*
CCOC(=O)CC(NS(=O)(=O)c1ccc2[nH]c3c(c2c1)CCCC3)c1ccccc1Cl (stereo not drawn),·,-3.4,·,?,·,·
C#CCOCCOCCOCCNc1nc(OC)nc(N2CCN(C(=O)[C@H](CCC(=O)O)n3cc(C(N)CO)nn3)CC2)n1 (stereo partly drawn),6.9%,-11.2,·,·,1.0%,0.0%
Cc1onc(-c2c(Cl)cccc2Cl)c1C(=O)N1CCN(Cc2ccccc2)CC1,?,-25.8,?,·,10.3%,?
Cc1cccc(OCCCC(=O)Nc2ccc(S(=O)(=O)Nc3nccs3)cc2)c1C,3.0%,-36.7,14.2%,-16.0%,1.2%,3.7µM*
